# Sampled rows, rich in hits. Any-hit rate of the full collection: about 3.1%.
# Tau fluor cs: Counterscreen qHTS for Inhibitors of Tau Fibril Formation, Fluorescence Polarization; actives 0.93% (n = 280,000); Potency, µM (titrated, usually from 57.7 µM), without a hit: at the top dose activity change, negative = decrease; tau K18 P301L Alexa594 fluorescence, heparin fibrillization; also: nearly all actives have a fitted effect of over 55% in size
#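 Human tau K18 P301L (15 uM unlabeled, 0.24 uM Alexa 594-labeled) in 100 mM sodium acetate pH 7 with 20 uM heparin, 6 hr at 37 C. ThT 30 uM added, 1 hr ambient; Alexa 594 FP and total fluorescence read at 555/632 nm.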
# Tau ThT inhib: qHTS for Inhibitors of Tau Fibril Formation, Thioflavin T Binding; recombinant tau K18 P301L (four-repeat tau fragment), heparin-induced fibrillization, ThT fluorescence; actives 2.1% (n = 270,000); Potency, µM (doses to about 57.4 µM), inactives show at the highest dose activity, negative = inhibition, most hits filed as inhibitors; also: nearly all actives have a fitted effect of over 55% in size
# Target sequence (P10636 561-689 P618L limits assumed): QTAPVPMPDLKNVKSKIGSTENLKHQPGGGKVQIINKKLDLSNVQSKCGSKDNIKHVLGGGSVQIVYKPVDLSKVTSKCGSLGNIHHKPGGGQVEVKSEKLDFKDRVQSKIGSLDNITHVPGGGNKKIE
#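 Aggregation was driven by heparin (20 uM final) acting on recombinant tau […] bearing P301L in 100 mM sodium acetate pH 7; fibrils were detected with Thioflavin T.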
# TR SRC2 fluor cs: Total Fluorescence Counterscreen for Inhibitors of the Interaction of Thyroid Hormone Receptor and Steroid Receptor Coregulator 2 | actives 0.29% (n = 280,000) | Potency, µM (top dose mostly 106 µM), without a hit: top-dose fluorescence change, negative = quenching | TRb/SRC2 Texas Red total fluorescence interference | AID 1479, 2009; active = well fitted curve in either direction with a large enough effect; inconclusive = small, poorly fitted or top-dose-only effect
#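 Human TRβ ligand-binding domain (0.6 uM) and Texas Red SRC2 peptide (20 nM) in Tris buffer with 1 uM T3 and 5% DMSO were incubated with pinned compound for 5 hr at ambient temperature. Total fluorescence was computed as S + 2P (555/632 nm).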
# Tau FP inhib: qHTS for Inhibitors of Tau Fibril Formation, Fluorescence Polarization; Microtubule-associated protein tau (Homo sapiens), P10636; K18 P301L tau heparin fibrillization, Alexa594 FP, 6 h; Potency, µM (series often up to 57.7 µM), without a hit: at the highest dose activity, negative = inhibition, most hits filed as inhibitors; actives 0.39% (n = 280,000); AID 1468, 2008; also: nearly all actives have a fitted effect of over 55% in size
#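 FP of Alexa 594-tau after heparin (20 uM) induction. Substrate: human K18 P301L, 15 uM unlabeled, 0.24 uM labeled. Buffer 100 mM sodium acetate pH 7. 6 hr, 37 C.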
# TRb-SRC2 inh: qHTS for Inhibitors of the Interaction of Thyroid Hormone Receptor and Steroid Receptor Coregulator 2; actives 0.065% (n = 280,000); TRbeta-SRC2 peptide binding, fluorescence polarization; receptor liganded with 1 µM T3; Potency, µM (doses to about 106 µM), for inactives: top-dose activity change, negative = inhibition, usual class: inhibitors;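 also: plate controls were bound peptide for no effect and peptide without receptor for full effect; nearly all actives have a fitted effect of over 50% in size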
# Target sequence (P10828 whole entry, looked up): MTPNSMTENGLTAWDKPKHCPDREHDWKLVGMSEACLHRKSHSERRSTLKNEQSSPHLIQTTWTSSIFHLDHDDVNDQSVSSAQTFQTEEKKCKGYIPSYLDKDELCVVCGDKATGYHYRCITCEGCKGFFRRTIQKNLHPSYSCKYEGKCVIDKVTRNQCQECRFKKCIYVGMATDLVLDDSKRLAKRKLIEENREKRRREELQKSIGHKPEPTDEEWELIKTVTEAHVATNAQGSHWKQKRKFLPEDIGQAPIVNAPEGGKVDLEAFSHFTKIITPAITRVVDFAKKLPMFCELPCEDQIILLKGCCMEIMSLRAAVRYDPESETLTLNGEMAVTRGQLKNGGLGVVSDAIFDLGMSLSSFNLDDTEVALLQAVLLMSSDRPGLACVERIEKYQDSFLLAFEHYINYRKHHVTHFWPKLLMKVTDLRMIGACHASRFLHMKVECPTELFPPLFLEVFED
#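 Compounds were added to 0.6 uM TRb ligand-binding domain and 20 nM Texas Red-labeled SRC2 peptide in Tris buffer containing 1 uM T3, incubated 5 hr at ambient temperature, then read by fluorescence polarization.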
# * hit, by the source's call; ? = inconclusive; . = no result shown; [ ] = dose if it differs, or a comment. Unless noted, calls follow the shape of the dose curve; as a rule, active = well fitted curve in the direction sought with a large enough effect; inconclusive = small, poorly fitted or top-dose-only effect, or another doubt; inactive = no such curve, though single readings can be large; an effect the other way counts as inactive or inconclusive. Unless noted, % is scaled to controls: 0 for no effect and ±100 for the full control effect; potency is read from the fitted curve at half-maximal effect.
SMILES,Tau fluor cs,Tau ThT inhib,TR SRC2 fluor cs,Tau FP inhib,TRb-SRC2 inh
Nc1c(Cl)ncnc1N/N=C/c1ccccn1,-14%,?,-5%,-4%,2%
Cc1nc2cc(-c3ccccc3)nn2c(C)c1CCC(=O)N1CCN(c2ccc(F)cc2)CC1,?,?,-6%,2%,-3%
CCOC(=O)CSc1c(-c2ccc(Cl)cc2)[nH]c2ccccc12,11µM*[quencher],-2%,-1%,?,0%
O=C1/C(=C/c2ccco2)SC(=S)N1CC1CCCO1 (stereo unspecified),?,20µM*,2%,?,-7%
CCCCC(=O)Nc1nc(C)c(-c2csc(Nc3cc(OC)ccc3OC)n2)s1,16µM*[quencher],?,-7%,?,-11%
OC[C@@H]1[C@@H](c2ccccc2)C(c2cccc(Cl)c2)=NN1c1ccccc1,18µM*[quencher],?,-6%,?,-2%
CCCc1cc(=O)[nH]c(Nc2ccc(C(=O)O)cc2)n1,-12%,-9%,-31%,-2%,4%
CCN1/C(=C/C(C)=C/c2sc3ccccc3[n+]2CC)Sc2ccccc21,0.45µM*[fluorescent],1.6µM*,20µM*[fluorescent],?,?
CC1=CC(=NOC(=O)/C=C/c2ccccc2)C=C(C)C1=O,-28%,22µM*,1%,?,8%
COc1ccc(-c2nc(CNS(=O)(=O)c3cccc(F)c3)cs2)cc1,-23%,-13%,-1%,-2%,1%
O=C1c2ccccc2C(=O)c2cc(S(=O)(=O)Nc3ccccc3)ccc21,14µM*[quencher],22µM*,-4%,?,4%
NC(=S)N=Nc1c(O)[nH]c2ccccc12,-17%,?,-3%,-5%,2%
Cc1cc(C)cc(Nc2cc(C(=O)NCCCN(C)C3CCCCC3)c3ccccc3n2)c1,3.2µM*[quencher],?,-1%,4%,-3%
COc1ccccc1CNC(=O)c1cc2sccc2n1Cc1ccc(F)cc1,-26%,-5%,1%,-12%,3%
CCc1nnc(NS(=O)(=O)c2ccc(Nc3ccc([N+](=O)[O-])c4nonc34)cc2)s1,-14%,14µM*,-6%,4%,0%
COc1ccc2nc3c(cc2c1)Cc1ccccc1-3,?,?,-4%,1%,5%
COc1c(C)cccc1C(=O)NC(=S)Nc1cccc2nsnc12,-27%,25µM*,0%,?,3%
O=C(NCc1ccco1)c1cccc(Nc2nc3ccc(Br)cc3[nH]2)c1,10µM*[quencher],28µM*,-1%,?,14%
O=C(CCS(=O)(=O)c1nc(-c2cccs2)cc(C(F)(F)F)n1)Nc1cc(Br)ccc1O,-10%,0%,0%,-10%,-1%
C=CCOC(=O)N[C@H](c1ccccc1)C(C(C)=O)C(C)=O,-10%,-9%,-1%,-5%,3%
Cc1cc(C(=O)COC(=O)c2ccccc2Br)c(C)n1CC1CCCO1 (stereo unspecified),-24%,-16%,0%,6%,3%
COc1ccc(C(c2c(C)[nH]n(C(N)=S)c2=O)C(C#N)C#N)cc1 (stereo unspecified),-26%,?,-1%,?,-6%
COc1ccc(-c2csc(Nc3ncccc3C)n2)cc1OC,?,10µM*,-8%,12%,-1%
COc1ccc(/C=C/C(=O)NC(=S)Nc2cc([N+](=O)[O-])ccc2O)cc1OC,-14%,1.6µM*,-14%,?,10%
O=C(Nc1cccc(S(=O)(=O)N2CCOCC2)c1)c1cn(-c2ccccc2)nc1-c1ccccc1,?,6%,0%,25µM*,1%
SMILES,Tau fluor cs,Tau ThT inhib,TR SRC2 fluor cs,Tau FP inhib,TRb-SRC2 inh
Cc1ccc(N2CCN(c3nc4c(S(=O)(=O)c5ccc(C)c(C)c5)nnn4c4ccccc34)CC2)c(C)c1,1%,0%,4%,1%,5%
COc1ccc(/C=C2\SC(=O)NC2=S)cc1OC,-27%,8.9µM*,-6%,?,-3%
COc1ccc2[nH]c3c(N4CCN(Cc5ccc6c(c5)OCO6)CC4)ncnc3c2c1,20µM*[quencher],?,-4%,?,-10%
Cc1ccc(/C=C/C(=O)c2ccc(O)cc2)cc1,-21%,?,-3%,-2%,2%
Nc1nc2ccc(S(=O)(=O)N3CCCCC3)cc2s1,-23%,32µM*,-1%,?,6%
Cc1ccc(NC(=O)Cn2c(=O)n(CCCS(=O)(=O)C3CCCCC3)c(=O)c3ccccc32)cc1F,-9%,10%,0%,-9%,-2%
O=c1c(C(c2ccc(Cl)cc2)c2c(O)nc3n(c2=O)CCS3)c(O)nc2n1CCS2,8%,?,-3%,?,-4%
O=C(Nc1cccc(Cl)c1)Nc1csc([N+](=O)[O-])c1,8.9µM*[quencher],16µM*,-3%,?,-3%
COc1ccccc1N1CCN(C(=O)c2nc(SC)ncc2Cl)CC1,-12%,-5%,6%,-4%,-1%
N#C/C(=C(/O)c1ccc(-c2cccc([N+](=O)[O-])c2)o1)c1nc2ccccc2s1,?,6.3µM*,-9%,10%,4%
Oc1c(Br)cc(C=Nc2ccc3nc(-c4ccccc4)[nH]c3c2)c(O)c1Br,4.5µM*[quencher],4.5µM*,?,?,17%
COc1cc(/C=C2\SC(=S)N(Nc3ncc(C(F)(F)F)cc3Cl)C2=O)ccc1O,14µM*[quencher],16µM*,23%,-15%,?
Cc1ccccc1OCC(=O)Nc1ccc2nc(SCC(=O)N3CCCC3)sc2c1,-21%,?,0%,-5%,-4%
O=C(COC(=O)c1ccccc1Cc1ccccc1)Nc1ccc(SC(F)F)cc1,?,3%,0%,25µM*,-5%
COc1cc(O)c(C(=O)/C=C/c2ccc(O)c(OC)c2)c(OC)c1,-29%,1.8µM*,-2%,1%,-7%
O=C(/C=C/c1ccc(O)c(O)c1)OC(Cc1ccc(O)c(O)c1)C(=O)O (stereo unspecified),?,-15%,-7%,-8%,0%
Cc1c(-c2cccc(NC(=O)Nc3ccc(Cl)cc3)c2)nc2ncccn12,10µM*[quencher],13%,-2%,20µM*,-1%
